An excerpt weighted towards active compounds, which were near 4% of everything screened.
RecA intein inh: inhibitors of M. tuberculosis RecA intein splicing; P9WHJ3; cell-free RecA intein splicing, fluorescence; inhibition, % (concentration not given with the values); 290,000 tested, 0.75% active; AID 2221; in the data active means inhibition above about 30%;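 further: 0% = vehicle wells and 100% = reference inhibitor control wells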
Mtb FBA inh: Mtb fructose-bisphosphate aldolase inhibition. P9WQA3. purified M. tuberculosis FBA, fluorescence read-out. inhibition, % at 1 µM. 360,000 tested, 2.3% active;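 further: 0% = vehicle and 100% = reference inhibitor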
Mtb betalactam: beta-lactam sensitization of Mtb H37Rv; inhibition, % at 25 µM; M. tuberculosis H37Rv growth with meropenem, percent inhibition; AID 434955; 330,000 tested, 0.27% active; call rule not given here;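 further: growth measured after seven days incubation then overnight dye step; 0% = bacteria only wells and 100% = bacteria with antibiotic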
UGM FP inh: Mtb UDP-galactopyranose mutase inhibition; P9WIQ1; purified UGM, fluorescence polarization probe displacement; inhibition, % at 10 µM; 320,000 tested, 0.06% active; AID 504406; in the data active means inhibition above about 10%, passing the limit was not always enough
Rv3671c inh: inhibitors of M. tuberculosis serine protease Rv3671c | 320,000 tested, 0.048% active | P9WHR9 | inhibition, % at 5.96 µM; in the data active means inhibition above about 38%;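 further: extracellular domain of Rv3671c used as enzyme; 0% = enzyme with DMSO and 100% = no enzyme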
GDH-TPI counter-1: GDH-TPI coupled enzyme inhibition counter-screen; GDH-TPI coupled enzyme counterscreen, NADH absorbance; inhibition, % at 4.8 µM; 360,000 tested, 1.2% active; in the data active means inhibition above about 30%;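 further: 0% = DMSO wells and 100% = wells lacking the enzyme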
Mtb FBA inh conf: Mtb FBA inhibition, confirmed | shares compounds with Mtb FBA inh | purified M. tuberculosis FBA, fluorescence read-out | inhibition, % at 1 µM | 5,600 tested, 78% active;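 further: 0% = vehicle wells and 100% = reference inhibitor wells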
GDH-TPI counter-2: counter-screen for M. tuberculosis FBA inhibitors: GDH-TPI coupled enzyme inhibition; GDH-TPI coupled enzyme counterscreen, fluorescence; inhibition, % at 1 µM; shares compounds with Mtb FBA inh; 5,600 tested, 81% active; in the data active means inhibition above about 10%
Numbers without * were called inactive; / = not tested or not shown; + = active, no number. Unless noted, no stated cut-off is given here; in the data, active means inhibition above about 27%; inactive means the rest.

SMILES	RecA intein inh	Mtb FBA inh	Mtb betalactam	UGM FP inh	Rv3671c inh	GDH-TPI counter-1	Mtb FBA inh conf	GDH-TPI counter-2
O=S(=O)(Nc1ccc(-c2nc3ccccc3o2)cc1)c1ccccc1	13.2	86.6*	1.2	3.5	-17.6	42.7*	130.5*	110.0*
CCC1(c2ccc(F)cc2)NC(=O)N(CC(=O)c2cc(C)n(C3CC3)c2C)C1=O (stereo not given)	0.9	-0.1	-1.0	-1.8	1.9	3.1	/	/
COc1ccc2c(c1)/C(=N/N1C(=O)c3ccccc3C1=O)C(=O)N2	0.8	/	0.5	4.3	-12.0	/	/	/
CCCCCCCCCC(=O)N[C@@H]1c2cc(OC)c(OC)cc2C[C@H]1OCc1ccccc1	/	3.0	/	/	/	10.9	/	/
N#CCCN(C(=O)COC(=O)CNS(=O)(=O)c1ccc2ccccc2c1)c1ccccc1	/	-2.3	-1.6	0.5	-6.6	3.1	/	/
CCCCn1c(CCc2ccccc2)nc2cc3[nH]c(=O)c(C(C)C)nc3cc21	7.6	32.7*	98.6	-2.3	-6.2	7.6	61.3*	50.1*
Cc1ccc(S(=O)(=O)N2CN(CC3CCCO3)c3nc4ccccc4nc32)c(C)c1 (stereo not given)	4.9	8.4	0.4	-0.1	4.8	6.3	/	/
CCCCN(C)C(=O)CCC(=O)Nc1ccc2nc(N3CCN(C)CC3)cc(C)c2c1	-0.3	28.4*	-1.0	9.8	1.9	24.7	61.1*	56.9*
COc1ccc(-c2nnc(-c3ccccc3)o2)cc1OC	0.1	30.8*	-2.3	0.8	-2.3	1.4	148.6*	106.9*
Cc1cc(OCc2nn[nH]n2)c2c(C)c(Cc3ccccc3)c(=O)oc2c1	5.5	104.8*	-5.0	-0.4	-6.6	3.4	66.1*	58.2*
Cc1oc2c(CN3CCOCC3)c(O)ccc2c(=O)c1-c1ccc(Br)cc1	1.3	67.8*	-6.6	-0.6	8.0	10.0	4.4	-4.4
CC(C)Cn1c(/C=N/Nc2nc3ccccc3[nH]2)nc2ccccc21	2.1	-1.9	/	/	/	21.6	/	/
CCCCCCSc1cc(-c2nc3ccc(C)cn3c2NCCCC)ccc1OC	/	27.7*	4.5	0.0	5.6	17.6	139.3*	107.3*
Cc1ccc(NC(=S)NC(NC(=O)c2ccco2)C(Cl)(Cl)Cl)cc1 (stereo not given)	8.8	0.5	-5.5	-2.2	-6.4	7.6	/	/
COC(=O)c1cc(Cl)cc2c(C)c(C3(O)CCCCC3)[nH]c12	5.6	6.0	-0.6	-1.2	-18.6	-6.0	/	/
Cc1oc2c(C)c3oc(=O)c(CCC(=O)NCCCN4CCCC4=O)c(C)c3cc2c1C	-6.5	13.7	-4.1	2.5	3.4	9.0	/	/
O=C(Nc1ccc(N2CCOCC2)cc1)c1csc(COCCO)n1	/	-2.3	/	/	/	-6.7	/	/
O=C1CN(Cc2ccccc2)C(=NCc2ccco2)S1	10.4	27.8*	-1.1	0.0	-1.7	3.3	183.8*	162.8*
Cc1cnc(CNC(=O)C2CCC(=O)N(CCc3cccc(F)c3)C2)[nH]1 (stereo not given)	0.7	-2.8	0.6	0.7	4.6	4.3	/	/
Cc1cccn2c(=O)c3cc(C#N)c(=O)n(Cc4cccnc4)c3nc12	/	110.9*	/	/	/	6.4	86.9*	71.0*
Cc1cccc(OC(C)C(=O)NC2CCS(=O)(=O)C2)c1C (stereo not given)	-3.8	87.8*	6.0	-2.3	-7.7	-0.7	119.5*	82.7*
CC1CCCCN1CCNC(=O)c1cnn2ccccc12 (stereo not given)	1.2	40.4*	2.9	0.6	3.9	16.0	23.1	13.7*
COc1ccc(/C(O)=C2/C(=O)C(=O)N(CCN3CCOCC3)C2c2cccnc2)cc1OC (stereo not given)	-1.5	-1.9	9.1	/	-8.7	10.1	/	/
CCOC(=O)CCCSc1nnc(CCCCCN2C(=O)c3cccc4cccc(c34)C2=O)o1	0.7	5.4	91.2	1.6	-7.9	9.8	/	/
CC(=O)NC(c1ccccc1)c1nc(-c2ccc(Cl)cc2)cs1 (stereo not given)	/	4.6	/	/	/	7.1	/	/
Cc1ccc(Cl)c(OCCN2CCc3ccccc3C2)c1	1.9	-2.2	-7.7	-0.8	-3.5	-4.9	/	/
O=C(NC(=S)Nc1cccc([N+](=O)[O-])c1)C1CCCCC1	0.7	-2.4	3.2	-3.1	-7.3	5.3	/	/
COc1ccc(-c2nc(CN3CCN(c4cc(C)nc(C)c4)CC3)c(C)o2)c2ccccc12	3.7	67.1*	97.1	0.2	-1.3	1.9	44.8*	43.1*
